Test results from PubChem BioAssay (Tox21).
Activity calls are given as the source filed them. Calls follow the shape of the dose curve; as a rule, active = well fitted cell-killing curve with a large enough effect in the repeat runs; inconclusive = weak or mixed curves, or effect the other way; inactive = flat fitted curve, though single readings scatter.

experiment: qHTS assay to identify small molecule HDAC inhibitors - cell viability counter screen (AID 1259365); settings: HCT-116 viability, CellTiter-Glo ATP luminescence, 2 h; series mostly up to 92.4 µM; also: nearly all actives have a fitted effect of over 50% in size
Text: U.S. Tox21 Program National Center for Advancing Translational Sciences [NCATS] NIH Chemical Genomics Center [NCGC] U.S. Environmental Protection Agency [EPA] National Institutes of Environmental Health Sciences [NIEHS] National Toxicology Program [NTP] U.S. Food and Drug Administration [FDA] Tox21 Assay Overview: Histone deacetylases (HDACs) are a group of epigenetic enzymes that regulate gene expression by histone deacetylation. HDACs are capable of introducing epigenetic modifications and such aberrations contribute to the onset and progression of several human diseases, thus making HDACs a popular therapeutic target. For identifying endogenous class I/II HDAC inhibitors a homogenous, luminogenic HDAC I/II cell based assay was used to measure the relative activity of class I and II HDACs from cells. Wild type HCT-116 cells were used to screen Tox21 compound libraries for identifying class I/II HDAC inhibitors.
Tox21 Assay Protocol Summary: HCT-116 cells were dispensed at 1,500 per well in 5uL of culture medium into white solid bottom 1536-well plates (Greiner Bio-One, Monroe, NC) using a Multidrop Combi (Thermo Scientific, Waltham, MA) dispenser. The assay plates were incubated at 37 C and 5% CO2 for an overnight, and then 23nL of compounds dissolved in DMSO and positive control were transferred using a Pintool station (Wako, San Diego, CA). The assay plates were incubated at 37C and 5% CO2 for 2hr. After compound treatment, 4uL of CellTiter-Glo reagent (Promega Corporation, Madison, WI) was added to each well of the assay plates using Flying Reagent Dispenser (FRD, Aurora Discovery, San Diego, CA) and incubated the assay plates at room temperature for 30min. The luminescence signal was quantified using a ViewLux plate reader (Perkin Elmer, Shelton, CT).
% is scaled to controls: 0 for no effect and ±100 for the full control effect.

Row | Structure (SMILES) | outcome | activity change, negative = cytotoxicity
1 | CC(=O)OC(C)OC(=O)C(C)c1ccc(-c2ccccc2)c(F)c1 (stereo not given) | inactive | –
2 | O=C1CCCC(=O)O1 | inactive | –
3 | COc1cc2c(cc1OC)C(=O)CC2 | inactive | –
4 | COC(=O)CCc1ccc(OCC(O)CNC(C)C)cc1 (stereo not given) | inactive | –
5 | CN1CCN(CC(=O)N2c3ccccc3C(=O)Nc3cccnc32)CC1 | – | 3.63% [at 8.39 µM] (inactive)
6 | CCC(C=O)CC | inactive | –
7 | C=C(C)C(=O)OCC(C)(C)COC(=O)C(=C)C | inactive | –
8 | CN1C(C)(C)CCCC1(C)C | inactive | –
9 | CCOc1cc(NC(C)=O)ccc1C(=O)OC | inactive | –
10 | O=C1c2ccccc2C(=O)c2cc(S(=O)(=O)O)ccc21 | inactive | –
11 | O=C(/N=N/C(=O)OCc1ccccc1)OCc1ccccc1 | inactive | –
12 | FC(F)(F)c1ccccc1-n1ccnc1 | inactive | –
13 | O=S(=O)(O)c1cc(O)c2ccc(Nc3ccccc3)cc2c1 | inactive | –
14 | CC(C)OC(=O)CCCCC(=O)OC(C)C | inactive | –
15 | CCOc1cc([N+](=O)[O-])c(OCC)cc1N1CCOCC1 | inactive | –
16 | O=C(O)C(=O)Cc1ccccc1 | inactive | –
17 | CC(=O)Nc1cccc(C)c1 | inactive | –
18 | Oc1ccccc1-c1nnco1 | inactive | –
19 | CN(CCOc1ccc(NS(C)(=O)=O)cc1)CCc1ccc(NS(C)(=O)=O)cc1 | inactive | –
20 | CC1COc2ccccc2N1 (stereo not given) | inactive | –

Row | Structure (SMILES) | outcome | activity change, negative = cytotoxicity
21 | CC(=O)Nc1ccc(S(=O)(=O)Nc2ccc([N+](=O)[O-])cc2)cc1 | inactive | –
22 | O=C(Nc1ccc(Cl)c(Cl)c1)C1CC1 | inactive | –
23 | CC1(CO)CN(c2ccccc2)NC1=O (stereo not given) | inactive | –
24 | C=C(C)C1CCC(C)(O)CC1 (stereo not given) | inactive | –
25 | C=C1CC/C=C(\C)CC[C@@H]2[C@@H]1CC2(C)C | inactive | –
26 | Cc1ccc2ccc(Cl)cc2n1 | inactive | –
27 | COc1ccc(-c2cc(=O)c3c(O)cc(O[C@@H]4O[C@H](CO[C@@H]5O[C@@H](C)[C@H](O)[C@@H](O)[C@H]5O)[C@@H](O)[C@H](O)[C@H]4O)cc3o2)cc1O | inactive | –
28 | CC(=C(CCOC(=O)C(C)C)SSC(CCOC(=O)C(C)C)=C(C)N(C=O)Cc1cnc(C)nc1N)N(C=O)Cc1cnc(C)nc1N | inactive | –
29 | C[C@@H](O)[C@H]1C(=O)N2C(C(=O)O)=C(SCCN=CN)C[C@H]12 | inactive | –
30 | CC(CO)c1ccccc1 (stereo not given) | inactive | –
31 | COCCc1ccc(OCC2CO2)cc1 (stereo not given) | inactive | –
32 | Cc1cccc(C)c1NC(=O)c1ccccc1C(=O)O | inactive | –
33 | COCCOCCOCCOCCO | inactive | –
34 | COc1ccc2c(c1)C(=O)N(CCc1ccc(S(=O)(=O)NC(=O)NC3CCCCC3)cc1)C(=O)C2(C)C | inactive | –
35 | C#CC(C)N(C)C(=O)Nc1ccc(Cl)cc1 (stereo not given) | inactive | –
36 | CCn1ccc(NS(=O)(=O)c2ccc(N)cc2)nc1=O | inactive | –
37 | O=C(CS(=O)Cc1ccco1)NC/C=C\COc1cc(CN2CCCCC2)ccn1 (stereo not given) | inactive | –
38 | Cc1[nH]cnc1-c1ccc(Cl)cc1 | inactive | –
39 | Cc1ccc(S(=O)(=O)O)c(C)c1 | inactive | –
40 | CN=C(NC#N)Nc1ccc(C2=NNC(=O)CC2C)cc1 (stereo not given) | inactive | –
